Measured values from PubChem BioAssay.
Values joined by “and” are separate entries in the source; they are usually repeats but may differ in a detail not shown here. Equal entries are not always repeated. Active and inactive are the calls of the source. Rule as the data show it, unless noted: active = inhibition above about 80%; inactive = the rest.

Tests used:
[1] = target: NAD(+) hydrolase SARM1 (Homo sapiens) (UniProt Q6SZW1); experiment: blocking NAD cleavage by SARM1 SAM-TIR – cell lysate, NAD-Glo luminescence (AID 1508614;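 active = compound whose remaining NAD level is above about 45 nM, limit read from the data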;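 also: higher remaining NAD means stronger inhibition of SARM1 NADase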); conditions: SAM-TIR HEK293T lysate NADase, at 1 µM, stronger effect = higher value
Sequence of NAD(+) hydrolase SARM1 (Homo sapiens) (Q6SZW1 whole entry, looked up): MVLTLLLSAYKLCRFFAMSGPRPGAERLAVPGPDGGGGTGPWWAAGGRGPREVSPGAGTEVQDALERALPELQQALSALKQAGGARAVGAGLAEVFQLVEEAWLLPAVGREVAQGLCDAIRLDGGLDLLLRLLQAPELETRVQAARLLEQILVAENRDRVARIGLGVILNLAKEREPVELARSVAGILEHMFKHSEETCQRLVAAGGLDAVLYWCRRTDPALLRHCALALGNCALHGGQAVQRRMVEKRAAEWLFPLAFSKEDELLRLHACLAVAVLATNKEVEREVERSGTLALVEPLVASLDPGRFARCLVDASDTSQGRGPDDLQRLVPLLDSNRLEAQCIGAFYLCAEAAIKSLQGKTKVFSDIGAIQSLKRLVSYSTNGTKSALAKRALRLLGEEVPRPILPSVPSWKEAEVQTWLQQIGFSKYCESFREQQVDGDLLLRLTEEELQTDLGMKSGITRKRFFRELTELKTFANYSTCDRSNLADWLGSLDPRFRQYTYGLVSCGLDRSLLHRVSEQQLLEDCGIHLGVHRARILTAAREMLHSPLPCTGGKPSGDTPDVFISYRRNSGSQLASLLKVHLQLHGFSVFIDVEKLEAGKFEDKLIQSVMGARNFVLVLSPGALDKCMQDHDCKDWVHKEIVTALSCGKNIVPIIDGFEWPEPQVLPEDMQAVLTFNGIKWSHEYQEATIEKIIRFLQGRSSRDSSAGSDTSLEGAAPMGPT

[2] = galactose survival enhancers in mitochondrial complex I cybrids – cell-based, galactose medium, ATP luminescence, primary screen (AID 1645843;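 active = z-score of at least 1.8 in each of two replicates, scored against plate mean and spread of sample wells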;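 also: positive z means more ATP and so rescue of galactose-driven cybrid death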); conditions: complex I mutant cybrid cells, 72 h, stronger effect = higher value
[3] = target: Mitogen-activated protein kinase 7 (Homo sapiens) (UniProt Q13164); experiment: Gal4-ERK5 driven luciferase induction – cell-based, HTS, primary screen (AID 1508626;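 active = luciferase signal above three times the same-plate solvent-only control wells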;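 also: luciferase driven by Gal4-ERK5 fusion binding five Gal4 sites before minimal TATA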); conditions: HeLa Gal4-ERK5 transactivation, 18 h, at 5 µM, stronger effect = higher value
Sequence of Mitogen-activated protein kinase 7 (Homo sapiens) (Q13164 whole entry, looked up, the tested form may be a part): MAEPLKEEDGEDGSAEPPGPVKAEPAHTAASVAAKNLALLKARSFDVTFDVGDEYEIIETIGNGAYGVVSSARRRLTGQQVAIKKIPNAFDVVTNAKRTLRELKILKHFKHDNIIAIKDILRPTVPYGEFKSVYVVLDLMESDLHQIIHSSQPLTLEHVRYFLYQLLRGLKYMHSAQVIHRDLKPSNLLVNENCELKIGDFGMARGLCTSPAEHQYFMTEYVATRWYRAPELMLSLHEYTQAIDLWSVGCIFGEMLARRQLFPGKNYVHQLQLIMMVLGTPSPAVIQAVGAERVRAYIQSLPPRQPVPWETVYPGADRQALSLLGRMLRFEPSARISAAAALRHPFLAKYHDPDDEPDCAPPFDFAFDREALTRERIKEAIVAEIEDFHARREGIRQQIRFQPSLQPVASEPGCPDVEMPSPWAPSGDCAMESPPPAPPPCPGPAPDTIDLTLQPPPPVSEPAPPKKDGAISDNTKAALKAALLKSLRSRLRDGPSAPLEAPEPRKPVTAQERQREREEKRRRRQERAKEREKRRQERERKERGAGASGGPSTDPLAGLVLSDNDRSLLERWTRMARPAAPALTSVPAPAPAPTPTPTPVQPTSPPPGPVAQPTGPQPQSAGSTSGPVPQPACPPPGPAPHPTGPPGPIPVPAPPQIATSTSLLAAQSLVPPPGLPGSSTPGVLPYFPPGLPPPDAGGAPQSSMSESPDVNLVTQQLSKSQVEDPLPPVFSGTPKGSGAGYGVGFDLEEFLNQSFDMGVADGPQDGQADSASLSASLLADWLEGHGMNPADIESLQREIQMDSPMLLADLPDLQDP

[4] = growth inhibition, single agent or in combination, cell-based, chromothripsis tumors, cisplatin or BGB combos (AID 1671449); conditions: LFS_MB_P medulloblastoma cells;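 also: cells exposed for 96 hours; 0% = vehicle DMSO and 100% = killing by high DMSO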
[5] = growth inhibition, single agent and combos, cell-based, chromothripsis tumors, cisplatin or BGB combos (AID 1671450); conditions: HDN33 neuroblastoma cells, stronger effect = higher value;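 also: cells exposed to compound for four days; 0% = vehicle DMSO and 100% = cell killing by high DMSO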
[6] = growth inhibition, single agents and combos, ICB984, cell-based, cisplatin or BGB combos, synergistic combos for chromothripsis tumors (AID 1671451; call rule not given here;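 also: cells exposed for 96 hours before readout; 0% = vehicle DMSO and 100% = killing by high DMSO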); conditions: ICB984 medulloblastoma cells, drug combinations, stronger effect = higher value
[7] = growth inhibition, single agents and combos, LFS_MB_1R, cell-based, cisplatin or BGB combos, synergistic combos for chromothripsis tumors (AID 1671452); conditions: LFS_MB_1R medulloblastoma cells, stronger effect = higher value;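 also: cells exposed for 96 hours before readout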
[8] = growth inhibition, single agents and combos, HTB85, cell-based, BGB or cisplatin IC20 combos, synergistic combos for chromothripsis tumors (AID 1671453); conditions: HTB85 osteosarcoma cells, drug combinations, stronger effect = higher value;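 also: cells exposed for 96 hours before readout; 0% = vehicle DMSO and 100% = high DMSO killing control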
[9] = growth inhibition, single agents and combos, CRL2098, cell-based, BGB or cisplatin IC20 combos, synergistic combos for chromothripsis tumors (AID 1671454); conditions: CRL2098 osteosarcoma cells, drug combinations, stronger effect = higher value;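 also: cells exposed for 96 h before readout; 0% = vehicle DMSO and 100% = killing by high DMSO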
[10] = growth inhibition, single agents and combos, HD-MB03, cell-based, BGB or cisplatin IC20 combos, synergistic combos for chromothripsis tumors (AID 1671455; in the data active = inhibition above about 83%;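 also: 0% = vehicle DMSO and 100% = high DMSO as cytotoxic control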); conditions: HD-MB03 medulloblastoma cells, stronger effect = higher value
[11] = growth inhibition, single agents and combos, UWB1.289, cell-based, BGB or cisplatin combos, synergistic combos for chromothripsis tumors (AID 1671456); conditions: UWB1.289 ovarian carcinoma cells, stronger effect = higher value;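 also: cells exposed to compound for four days; 0% = vehicle DMSO and 100% = killing by high DMSO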
[12] = growth inhibition, single agents and combos, LFS_MB_2R, cell-based, cisplatin combos, synergistic combos for chromothripsis tumors (AID 1671457); conditions: LFS_MB_2R medulloblastoma cells, stronger effect = higher value;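 also: cells exposed to compound for four days before readout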
[13] = growth inhibition, MDA-MB-436, cell-based, BGB or cisplatin combos, synergistic combos for chromothripsis tumors (AID 1671458; call rule not given here;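 also: cells exposed for 96 hours; 0% = vehicle DMSO and 100% = killing by high DMSO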); conditions: MDA-MB-436 breast carcinoma growth inhibition, drug combinations, stronger effect = higher value
[14] = UWB1.289_BRCA1 ovarian cancer growth, cell-based, BGB or cisplatin combinations (AID 1671459); conditions: UWB1.289 BRCA1 ovarian carcinoma, drug combinations, stronger effect = higher value
[15] = drug combination toxicity in non-malignant astrocytes – cell-based, BGB or cisplatin IC20 combos, cytotoxicity control for chromothriptic childhood tumor combination screen (AID 1671460); conditions: Human astrocytes, viability inhibition, drug combinations, at 0.5 µM, stronger effect = higher value;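 also: cells exposed to compounds for 96 hours before viability readout; 0% = vehicle and 100% = killing control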
[16] = BT084 cell growth, single and combined drugs, ICGC_MB145, cisplatin and BGB IC40 combos (AID 1671461); conditions: BT084 medulloblastoma cells, drug combinations, stronger effect = higher value;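 also: cells exposed to drugs for 96 hours; 0% = vehicle DMSO and 100% = high DMSO full killing control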
[17] = RCMB18 cell growth, single agent and combined, cisplatin and BGB IC40 combos (AID 1671462); conditions: RCMB18 medulloblastoma cells, stronger effect = higher value;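 also: cells exposed to compound for four days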
[18] = CRL1545 cell growth, single agent and combined, cisplatin and BGB IC20 combos (AID 1671464); conditions: CRL1545 osteosarcoma cells, stronger effect = higher value;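 also: cells exposed to compound for 96 hours before readout; 0% = vehicle DMSO and 100% = high DMSO killing control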
[19] = measured here: combination with BGB IC40, at 0.05 µM
[20] = measured here: with BGB IC20 combination, at 0.5 µM
[21] = measured here: with cisplatin IC20 combination, at 0.5 µM
[22] = measured here: combination with cisplatin, at 0.5 µM
[23] = measured here: combination with cisplatin, at 5 µM

COc1cc(C(=O)OCCCN2CCCN(CCCOC(=O)c3cc(OC)c(OC)c(OC)c3)CC2)cc(OC)c1OC
remaining NAD [1]: 10 nM (inactive) | z-score [2]: -0.89 (inactive) and 0.995 (inactive) and -0.26 (inactive)

CC1=NN(c2ccccc2)C(=O)C1
remaining NAD [1]: 10 nM (inactive) | z-score [2]: 1.25 (inactive)

NC(=O)NO
remaining NAD [1]: 10 nM (inactive) | luciferase signal [3]: 44 AU (inactive) | z-score [2]: 0.03 (inactive) | inhibition ([4]; at 0.5 µM, stronger effect = higher value): -32.5% (inactive) | inhibition ([4]; measured here: combination with BGB IC20, at 0.005 µM): -13.7% | inhibition ([4]; measured here: combination with BGB IC40, at 0.005 µM): 33.3% | inhibition [4, 19]: -4.05% | inhibition ([4]; measured here: combination with cisplatin, at 0.5 µM, stronger effect = higher value): -74.7% | inhibition ([4]; measured here: combination with cisplatin, at 5 µM, stronger effect = higher value): 7.33% | inhibition ([5]; BGB combo, at 5 µM): 4.14% | inhibition ([5]; at 0.5 µM): -0.11% (inactive) | inhibition ([5]; cisplatin combo, at 5 µM): 7.9% | inhibition [5, 20]: 1.89% | inhibition [5, 21]: -0.484% | inhibition ([5]; single agent, at 5 µM): 3.76% | inhibition ([6]; BGB IC20 combo, at 0.005 µM): -9.77% | inhibition ([6]; BGB IC40 combo, at 0.005 µM): -3.4% | inhibition ([6]; BGB IC40 combo, at 0.05 µM): -15.1% | inhibition ([6]; at 0.5 µM): -0.36% (inactive) | inhibition ([6]; cisplatin combo, at 0.05 µM): -15.1% | inhibition ([6]; cisplatin combo, at 0.5 µM): -15.2% | inhibition ([6]; cisplatin combo, at 5 µM): -5.34% | inhibition ([6]; measured here: 5 uM single agent, at 5 µM): -13.7% | inhibition ([7]; at 0.5 µM): -11.7% (inactive) | inhibition [7, 19]: -14.3% | inhibition [7, 22]: 23.3% | inhibition [7, 23]: 27.3% | inhibition ([8]; at 0.5 µM): 4.31% (inactive) | inhibition ([8]; measured here: with BGB IC20, at 0.5 µM): -11.6% | inhibition ([8]; measured here: with BGB IC20, at 5 µM): 7.32% | inhibition ([8]; measured here: with cisplatin IC20, at 0.5 µM): -0.499% | inhibition ([8]; measured here: with cisplatin IC20, at 5 µM): 13.2% | inhibition ([8]; single agent, at 5 µM): 18.4% | inhibition ([9]; at 0.5 µM): -5.49% (inactive) | inhibition ([9]; measured here: combination with BGB at IC20, at 0.5 µM): -9.56% | inhibition ([9]; measured here: combination with cisplatin at IC20, at 0.5 µM): 4.43% | inhibition ([10]; at 0.5 µM): -4.93% (inactive) | inhibition ([10]; measured here: combo with BGB at IC20, at 0.5 µM): -2.45% | inhibition ([10]; measured here: combo with cisplatin at IC20, at 0.5 µM): -8.29% | inhibition ([11]; at 0.5 µM): 5.4% (inactive) | inhibition ([11]; measured here: inhibition with BGB combination, at 0.05 µM): 5.3% | inhibition ([11]; measured here: inhibition with cisplatin combination, at 0.05 µM): -10.2% | inhibition ([12]; at 0.5 µM): 11.7% (inactive) | inhibition [12, 22]: 8.29% | inhibition [12, 23]: 17% | inhibition ([13]; at 0.5 µM): -8.14% (inactive) | inhibition ([13]; measured here: BGB combination, at 0.5 µM): -5.6% | inhibition ([13]; measured here: BGB combination, at 5 µM): -2.86% | inhibition ([13]; measured here: cisplatin combination, at 0.5 µM): -19.6% | inhibition ([13]; measured here: cisplatin combination, at 5 µM): 19.7% | inhibition ([14]; BGB combination, concentration series, at 5 µM): 13.1% | inhibition ([14]; at 0.5 µM): 4.57% (inactive) | inhibition ([14]; cisplatin combination, concentration series, at 5 µM): 15.7% | inhibition [15]: -3.17% (inactive) | inhibition ([15]; measured here: combo with BGB IC20): -6.58% | inhibition ([15]; measured here: combo with cisplatin IC20): 5.32% | inhibition ([16]; at 0.5 µM): 3.97% (inactive) | inhibition ([16]; cisplatin combination, at 0.5 µM): 0.756% | inhibition ([16]; cisplatin combination, at 5 µM): -27.3% | inhibition ([16]; measured here: BGB IC40 combination 0.05 uM, at 0.05 µM): 10.1% | inhibition ([16]; single agent, at 5 µM): 1.06% | inhibition ([17]; at 0.5 µM): 12.5% (inactive) | inhibition ([17]; cisplatin combo, at 5 µM): 15.7% | inhibition ([17]; measured here: BGB IC40 combination, at 0.05 µM): -13.6% | inhibition [17, 22]: 28.2% | inhibition ([17]; single agent, at 5 µM): -32.4% | inhibition ([18]; at 0.5 µM): -15.5% (inactive) | inhibition [18, 20]: 6.18% | inhibition [18, 21]: -26.4% | inhibition ([18]; single agent, at 0.05 µM): -10.2% | inhibition ([18]; single agent, at 5 µM): -5.37%

CN1CCCCC1CCN1c2ccccc2Sc2ccc(S(C)=O)cc21 (configuration not stated)
remaining NAD [1]: 10 nM (inactive) | z-score [2]: 0.175 (inactive) and 0.14 (inactive)
